This is an account of results in PubChem BioAssay (Tox21).

Results filed as inconclusive are left out. The source made the active and inactive calls. Unless noted, the call rests on the fitted dose curve; in most records, active means well fitted cell-killing curve with a large enough effect in the repeat runs; inconclusive means weak or mixed curves; inactive means no such curve, though single readings can be large or run the other way.
On the % scale 0 is the no-effect control and ±100 the full control effect.

Peroxisome proliferator-activated receptor delta (Homo sapiens), sequence (Q03181 whole entry, looked up): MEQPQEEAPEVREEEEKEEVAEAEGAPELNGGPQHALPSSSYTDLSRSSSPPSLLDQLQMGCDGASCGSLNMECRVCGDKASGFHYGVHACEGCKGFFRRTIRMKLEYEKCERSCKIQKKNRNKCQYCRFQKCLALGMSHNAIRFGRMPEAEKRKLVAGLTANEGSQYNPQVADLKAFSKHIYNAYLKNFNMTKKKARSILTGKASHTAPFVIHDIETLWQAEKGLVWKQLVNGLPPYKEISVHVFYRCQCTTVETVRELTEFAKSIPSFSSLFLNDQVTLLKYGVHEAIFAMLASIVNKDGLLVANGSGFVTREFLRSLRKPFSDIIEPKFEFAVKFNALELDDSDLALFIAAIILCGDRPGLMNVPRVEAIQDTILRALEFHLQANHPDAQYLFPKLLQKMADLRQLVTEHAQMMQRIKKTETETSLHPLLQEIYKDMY

System in the first experiment: not listed separately
As to the kind of experiment: qHTS assay to identify small molecule antagonists of the peroxisome proliferator-activated receptor delta (PPARd) signaling pathway - cell viability counter screen (AID 743213). Further: nearly all actives have a fitted effect of over 50% in size. The conditions noted are these: PPARd-bla HEK293H viability, CellTiter-Glo luminescence, 17 h; series mostly up to 62 µM; viability change, negative = cytotoxic: at the top concentration. The procedure, abridged: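 Viability counter-screen, qHTS format: PPARd-bla HEK293H, L165041 300 nM final, 17 h compound exposure at 37 C, CellTiter-Glo luminescence after 30 min RT.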
A general note: In qHTS, concentration-response curves come from the screen itself.
As for `CCCOCC(C)OCC(C)O` (stereo unspecified), the “viability change, negative = cytotoxic” value is 0.484% [at 80.4 µM] (inactive).
Regarding `C#CC(O)CCCCC` (stereo unspecified), the “viability change, negative = cytotoxic” value is 0.89% [at 80.4 µM] (inactive).
For `CC(C)N1C(=O)c2ccccc2C1=O`, the “viability change, negative = cytotoxic” value was 8.62% (inactive).
Turning to `O=S(=O)(O)c1ccccc1O`, the “viability change, negative = cytotoxic” value is -1.11% (inactive).
Consider `NS(=O)(=O)c1cc2c(cc1Cl)NC(CSCc1ccccc1)=NS2(=O)=O`, for which the “viability change, negative = cytotoxic” value is 3.46% (inactive).
For the molecule `CC(=O)c1ccc(C)cc1`, the “viability change, negative = cytotoxic” value is 11.3% (inactive).
Turning to `CC(CCO)CCCC(C)(C)O` (stereo unspecified), the “viability change, negative = cytotoxic” value was 4.08% (inactive).
In the case of `CC1(C)OC(=O)Nc2ccc(Br)cc21`, the “viability change, negative = cytotoxic” value is 6.32% (inactive).
Turning to `CCCCCCCCN(C)CCCCCCCC`, the “viability change, negative = cytotoxic” value is 2.75% [at 80.4 µM] (inactive).
With `CC(C)COC(=O)c1ccccc1O`, the “viability change, negative = cytotoxic” value is -2.41% (inactive).
`CCCCC=O`: the “viability change, negative = cytotoxic” value was -11.7% (inactive).

A further experiment concerns the target Peroxisome proliferator-activated receptor delta (Homo sapiens) (UniProt Q03181). The experiment can be described thus: qHTS assay to identify small molecule antagonists of the peroxisome proliferator-activated receptor delta (PPARd) signaling pathway (AID 743215; active means well fitted inhibition curve with a large enough effect in the signal ratio in the repeat runs, not every such curve was filed as active; the % refers to the signal ratio;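 further: cells stimulated with agonist L165041 at 300 nM final during compound exposure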). The conditions noted are these: HEK293H PPARd-UAS-bla, beta-lactamase FRET ratio, antagonist, 17 h; series mostly up to 62 µM; ratio activity, negative = inhibition: at the top concentration. Summed up:
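Inhibition of L165041-driven (300 nM final) PPARd signaling is scored in HEK293H UAS-bla cells. Exposure lasts 17 h at 37 C; beta-lactamase activity is then read by FRET substrate fluorescence after 2 h at room temperature.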
For the molecule `Cc1ncc(CSSCc2cnc(C)c(O)c2CO)c(CO)c1O`, the “ratio activity, negative = inhibition” value was -3.39% (inactive).
Consider `CCCCCCC(CCCCCCCCCCC(=O)OCC(COC(C)=O)OC(C)=O)OC(C)=O` (stereo unspecified), for which the “ratio activity, negative = inhibition” value is -2.16% (inactive).
The same measure, in the same setting: the figure for `NC(=O)Nc1nc2ccccc2[nH]1` is -2.27% (inactive); for `CC(C)[C@H](N)C(=O)OCCOCn1cnc2c(=O)[nH]c(N)nc21` it is 3.78% (inactive).
For the molecule `CCCC=O`, the “ratio activity, negative = inhibition” value is -12% (inactive).
The same measure, in the same setting: the figure for `CC(C)(O)c1ccccc1` is -3.24% (inactive); for `CCc1cc(S(=O)(=O)O)c2cc(C(C)C)cccc1-2` it is 0.487% (inactive).
As for `Cc1onc(-c2ccccc2)c1-c1ccc(S(N)(=O)=O)cc1`, the “ratio activity, negative = inhibition” value was 8.14% (inactive).
With `N#CCc1ccccc1[N+](=O)[O-]`, the “ratio activity, negative = inhibition” value is -2.48% (inactive).
Same read-out and setting: the figure for `O=C1C(CCS(=O)c2ccccc2)C(=O)N(c2ccccc2)N1c1ccccc1` (stereo unspecified) is -2.37% (inactive); for `CCOC(=O)Cn1c(=O)sc2cccc(Cl)c21` it is 6.11% (inactive); for `O=C(O)c1cccc(C(=O)O)n1` it is 13.2% (inactive).
For `NC(=O)c1ncn([C@@H]2O[C@H](CO)[C@@H](O)[C@H]2O)c1O`, the “ratio activity, negative = inhibition” value is 1.56% (inactive).
As for `NCCN1CCNC1=O`, the “ratio activity, negative = inhibition” value was 0.778% (inactive).
Same read-out and setting: as for `O=C(O)/C=C/c1ccc(Cn2ccnc2)cc1`, the figure is 14.2% (inactive).
